Hit rate of the full screen: of about 2,200 compounds, about 530 (24%) were called active.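 Rule for the calls: active = inhibition above a set limit at one or more concentrations of the dose series; inactive = inhibition under that limit at every dose.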 Only a sample is shown. Results with a measured potency or affinity are listed apart.

Results on 110 molecules are retold here after PubChem BioAssay AID2401 (Southern Research Specialized Biocontainment Screening …, 2010).

The nature of the assay: nmpC-GFP reporter counter-screen in S. Typhimurium, dose response, counter-screen for PhoP regulon inhibitor project, Salmonella Typhimurium, GFP fluorescence (AID 2401).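 Note: S. typhimurium with Mg-insensitive nmpC-GFP reporter grown at 10 µM Mg2+; drop in reporter fluorescence reflects general culture growth inhibition.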 Conditions: 4 h; series mostly up to 150 µM.
Regarding `C#CC(C)(CC)NC(=O)c1cc(OC)c(OC)c(OC)c1` (stereo not given), the molecule was classed as inactive. Take `COC(=O)c1ccc(C)c(NC(=O)CN(c2cc(OC)ccc2OC)S(C)(=O)=O)c1`: the outcome was inactive. `CN(CC(=O)Nc1ccc(C#N)cc1)Cc1ccc(Cl)cc1`: the result was inactive. The same measure for `Cc1cccc(C)c1Nc1nnc(SCC(=O)Nc2sccc2C#N)s1`: “inactive”; for `COc1ccc(S(=O)(=O)n2nc(OC(=O)c3cccs3)cc2N)cc1`: “inactive”; for `CCC(CC)c1nnc(NC(=O)Oc2ccccc2)s1`: “inactive”. With `CCOc1cccc(CNc2ccc(O)cc2)c1OCc1ccc(Cl)cc1Cl` the entry was “inactive”; with `CCOc1ccc(/C(O)=C2\C(=O)C(=O)N(CCN(C)C)C2c2cccc(OC)c2OC)cc1Cl` (stereo not given), “inactive”; with `Cc1ccc(OCc2nnc(SCC(=O)Nc3ccc4c(c3)OCO4)n2C)cc1`, “inactive”. On to `BrC(=C\c1ccccc1)/C=N/N1CCN(c2ccccn2)CC1`, for which the molecule was called inactive. The same measure for `CCOC(=O)N1CCN(c2nc(C)c3c(n2)CCCC3=O)CC1`: “inactive”; for `COC(=O)C(C)N1C(=O)S/C(=C\c2cc(C)n(-c3ccccn3)c2C)C1=O` (stereo not given): “inactive”. The same measure for `Cc1ccc(-c2nc3ccccc3[nH]2)cc1NC(=S)NC(=O)c1ccccc1Br`: “inactive”; for `Cc1c(NS(=O)(=O)c2ccc(N(C)C3CCCCC3)c([N+](=O)[O-])c2)c(=O)n(-c2ccccc2)n1C`: “inactive”; for `Cc1cc(C)cc(CC(Cc2nc3ccccc3[nH]2)c2nc3ccccc3[nH]2)c1` (stereo not given): “inactive”. The same measure for `COc1ccc(C(=O)N2CCN(C(=O)c3ccco3)CC2)cc1OC`: “inactive”. Consider `Cc1cccc2cc(C#N)c(N3CCN(C)CC3)nc12`, for which the call was inactive. With `CC(C)(C)C1CCc2c(sc(NC(=O)c3cccs3)c2C(=O)N2CCCCC2)C1` (stereo not given) the entry was “inactive”; with `CCOC(=O)c1c(NC(=O)Nc2ccc(C)cc2)sc2c1CCN(C)C2`, “inactive”.

On to `NC(=O)c1c(NC(=O)CN2C(=O)CCC2=O)sc2c1CCCCC2`, for which the call was inactive. Regarding `CCCCCOC(=O)C1=C(C)Nc2nnnn2C1c1ccc(OC)c(OC)c1OC` (stereo not given), the outcome was inactive. Regarding `CCn1nnc(-c2ccccc2NS(=O)(=O)c2ccc(S(=O)(=O)N3CCCCCC3)cc2)n1`, the molecule was classed as inactive. On to `O=C(CSc1ccc2c(c1)OCCO2)NCCc1ccc(Cl)cc1Cl`, for which the outcome was inactive. With `Cc1[nH]c2ccccc2c1C(c1ccncc1)N1CCN(c2ccc(F)cc2)CC1` (stereo not given), the result was inactive. `Oc1ccc(C=Nc2cccc3ncccc23)c(O)c1`: the outcome was inactive. The same measure for `Oc1ccc(C=Nc2ccc3ncccc3c2)c(O)c1`: “inactive”. With `CCCNC(=O)COC(=O)CCC(=O)c1ccc(F)cc1` the entry was “inactive”; with `O=C1CC(N2CCN(Cc3ccccc3)CC2)C(=O)N1c1ccccc1` (stereo not given), “inactive”; with `OCCN(Cc1ccccc1)Cc1ccc(Cl)cc1`, “inactive”. With `OCCNc1ccc(Cl)cc1` the entry was “inactive”.

For `O=C(CN1CCCCCC1)Nc1cccc(Br)c1`, the molecule was called inactive. With `COCCn1c(-c2ccccc2F)n[nH]c1=S` the entry was “inactive”; with `CCOC(=O)/C(=C/C=C/c1ccccc1)NC(=O)c1ccccc1`, “inactive”. With `O=c1cc(O)nc(SCc2ccccc2Cl)[nH]1` the entry was “inactive”.

For the molecule `O=C1c2ccccc2C(=O)N1CCCc1nc(-c2ccccn2)no1`, the molecule was classed as inactive. As to `CC1=NN(c2ccc(Cl)cc2)C(=O)C1C(c1cccc(O)c1)c1c(C)[nH]n(-c2ccc(Cl)cc2)c1=O` (stereo not given), the molecule was called inactive. With `O=C(Nn1c(O)c(C=C2N=c3ccccc3=N2)sc1=S)c1ccc(Cl)cc1` the entry was “inactive”; with `CCOC(=O)/C=C1\SCC(=O)N1CC(=O)NC1CCCCC1`, “inactive”; with `O=C(CN(c1ccc(F)cc1)S(=O)(=O)c1ccc2c(c1)OCCO2)NCc1cccnc1`, “inactive”.

Turning to `S=C(c1ccc2c(c1)OCO2)N1CCCC1`, the molecule was called inactive.

Turning to `COc1ccc(-c2cn[nH]c2-c2ccc(OCc3ccc([N+](=O)[O-])cc3)cc2O)cc1`, the result was inactive. The same measure for `CCN1C(=O)/C(=C/N2CC(C)CC(C)C2)SC1=S` (stereo not given): “inactive”; for `Cc1cc(C(=O)N/N=C/c2cccc([N+](=O)[O-])c2O)n[nH]1`: “inactive”. The same measure for `Cc1cc(C(=O)N/N=C/C=C/c2ccc3c(c2)OCO3)n[nH]1`: “inactive”; for `O=C(N/N=C/c1cccn1-c1ccc([N+](=O)[O-])cc1)C(O)c1ccccc1` (stereo not given): “inactive”; for `CC(=O)c1c(C)[nH]c(C(=O)CSc2nnc(-c3ccco3)n2Cc2ccccc2)c1C`: “inactive”. For `Cn1cccc1C1NC(=O)c2c(sc3c2CCC(C(C)(C)C)C3)N1` (stereo not given), the molecule was classed as inactive. The same measure for `Cc1nn(-c2ccccc2)c(C)c1C(=O)OC/C(O)=C(\C#N)c1nc2ccccc2[nH]1`: “inactive”; for `Cc1cc(C2=NNC(=NC3CC3)SC2)c(C)n1Cc1ccco1`: “inactive”. With `Cc1ccc(-c2nnc(SCC(=O)N3CCCc4ccccc43)n2N)cc1` the entry was “inactive”; with `COC(=O)c1sc2nc(CSc3nc4ccc(C)cc4[nH]3)[nH]c(=O)c2c1C`, “inactive”; with `CCOC(=O)C1=C(c2ccccc2)N=C2SCC(=O)N2C1c1ccc(O)c(OC)c1` (stereo not given), “inactive”.

Take `CCOC(=O)c1cc2ccc(OC)c(OC)c2c(=O)s1`: the result was inactive. With `C/C(=C\c1ccco1)C1Nc2cccc3cccc(c23)N1` the entry was “inactive”; with `COc1ccc(OC)c(NC(=O)c2cc3c(Cl)nc4ccccc4c3s2)c1`, “inactive”. With `CCOC(=O)N1CCN(C(=O)c2ccc(NC(=O)c3ccc(C)cc3)cc2)CC1` the entry was “inactive”; with `C/C(=N\Nc1nc2ccccc2[nH]1)c1cccs1`, “inactive”. With `C/C(=N\Nc1nc2ccccc2[nH]1)c1ccc(Cl)s1` the entry was “inactive”. With `COc1c(/C=N/Nc2nc(N3CCCCC3)nc(N3CCCCC3)n2)cccc1[N+](=O)[O-]`, the result was inactive. With `Cc1cc(/C=N\NC(=O)c2cccs2)c(C)n1-c1ccc2ncccc2c1` the entry was “inactive”; with `COC(=O)c1cn(C(=O)c2cccs2)c2ccccc12`, “inactive”; with `Cc1nc2ccccn2c1C(=O)N/N=C/c1ccccc1[N+](=O)[O-]`, “inactive”.

With `C=CCOc1ccc(CNc2nn[nH]n2)cc1`, the call was inactive.

Regarding `O=C(CCN1CCc2ccccc2C1)Nc1ccccc1F`, the result was inactive. The same measure for `Cc1cc(-c2csc(NC(=O)c3ccc(C#N)cc3)n2)c(C)n1Cc1ccco1`: “inactive”; for `CCOC(=O)CSc1nc2c(sc(=S)n2-c2ccccc2)c(=O)n1-c1ccc(OC)cc1OC`: “inactive”.

Regarding `O=c1[nH]c(SCc2nc3ccccc3c(=O)n2-c2ccccc2C(F)(F)F)nc2ccccc12`, the molecule was classed as inactive. With `C/C(=N\NC(=O)c1c(Cl)c(C)nn1C)c1cccc(NC(=O)COc2ccc(Cl)cc2)c1` the entry was “inactive”. The same measure for `COc1ccc(C2COC(=O)C2=N)c(NC(=O)c2ccc(Cl)cc2)c1` (stereo not given): “inactive”; for `CCCCCCNCc1cccc(Br)c1`: “inactive”. The same measure for `COc1ccc2c(c1)OC1=C(C(=O)CCC1)C2C1=C(O)CCCC1=O` (stereo not given): “inactive”.

For the molecule `Cc1cccc(C(=O)Nc2nnc(Cc3c[nH]c4ccccc34)s2)c1`, the result was inactive. The same measure for `Nc1ncncc1-c1ccc(Cl)cc1`: “inactive”. The same measure for `O=C(Nc1nc2ccc(SC(F)F)cc2s1)c1ccc2c(c1)S(=O)(=O)c1ccccc1C2=O`: “inactive”; for `COC(=O)C1=C(CSc2nc3ccccc3o2)NC(=O)NC1c1cc(C)ccc1C` (stereo not given): “inactive”; for `Cc1cc(C)nc(N2CCCC(C(=O)Nc3ccc4nc(C)c(C)nc4c3)C2)n1` (stereo not given): “inactive”. The same measure for `Cc1ccc(C)n1-c1cccc(N)c1`: “inactive”; for `O=C1CC(c2ccccc2)n2ncnc2N1` (stereo not given): “inactive”; for `COC(OC)c1nc(SCC(=O)Nc2cccc(Cl)c2)ncc1C(=O)O`: “inactive”. Consider `COc1ccc(Cl)cc1-c1nc(SCC(N)=O)n[nH]1`, for which the call was inactive. As for `COc1ccc([N+](=O)[O-])cc1NC(=O)C(C)OC(=O)c1ccccc1C(=O)c1ccc(Cl)cc1` (stereo not given), the outcome was inactive.

Take `CC(O)c1ccc(OCCN(C)c2ccccn2)cc1` (stereo not given): the molecule was called inactive. With `COC(=O)c1ccc(COC(=O)c2ccccn2)cc1`, the outcome was inactive. With `CC(C)Cc1oc(C(=O)O)cc1CN` the entry was “inactive”; with `c1ccc2oc(SCc3cn4ccccc4n3)nc2c1`, “inactive”; with `Cc1cc(C)n(-c2ccc(C(=O)Nc3nc4ccccc4s3)cc2)n1`, “inactive”. The same measure for `C(=N\c1nc2ccccc2n1CCN1CCCCC1)/c1cccs1`: “inactive”; for `CC(=O)c1cccc(NC(=O)Nc2cccs2)c1`: “inactive”; for `CC(C)(C)c1ccc(-c2n[nH]c(=S)n2/N=C/c2ccncc2)cc1`: “inactive”. With `COc1cccc(NC(=S)N/N=C2\CC(C)(C)Oc3ccc(O)cc32)c1` the entry was “inactive”; with `N#CC(C#N)=c1ccc2c(c1)NC1(CCCCC1)N=2`, “inactive”; with `O=S1(=O)C=CC(Nc2ccccc2)C1` (stereo not given), “inactive”. `Brc1ccc(-c2cnc3n2CCCC3)cc1`: the molecule was called inactive. With `O=C(Nc1nccs1)c1cc(-c2ccco2)nc2ccccc12` the entry was “inactive”; with `COc1ccccc1-c1cc(C(=O)Nc2cc(C)nn2-c2ccccc2)no1`, “inactive”. The same measure for `CCCOC(=O)C(C)n1cnc2sc(C)c(C)c2c1=O` (stereo not given): “inactive”; for `COc1cc(C)nc(Nc2nc(C)c(C(C)=O)s2)n1`: “inactive”; for `O=C(CSc1nnc(-c2cccs2)n1-c1ccccc1)NCc1ccc2c(c1)OCO2`: “inactive”.

For the molecule `O=C(CCN1C(=O)c2ccccc2C1=O)Nc1ccc(-c2cn3ccsc3n2)cc1`, the call was inactive.

As to `Cc1cccc(C)c1NC(=O)CSc1nnc(NC(=O)CN2CCOCC2)s1`, the call was inactive. The same measure for `C(=N\N1CCN(C2c3ccccc3-c3ccccc32)CC1)/c1cccs1`: “inactive”; for `O=C(N/N=C/C1C(c2ccccc2)C1(Cl)Cl)c1cccc(Cl)c1` (stereo not given): “inactive”; for `Nc1nnc(CC(=O)N/N=C\c2cc([N+](=O)[O-])ccc2O)s1`: “inactive”. With `C/C(=N\NC(=O)C1CC1c1ccccc1)c1cccc([N+](=O)[O-])c1` (stereo not given) the entry was “inactive”. For `COc1cc([N+](=O)[O-])ccc1NC(=O)CN(C)C`, the outcome was inactive.

On to `Cc1cc(/C=N/NC(=O)c2cccc([N+](=O)[O-])c2)c(C)n1-c1ccc(Cl)cc1Cl`, for which the molecule was classed as inactive. With `O=C(N/N=C/c1ccc(Cl)cc1Cl)c1cccc(F)c1` the entry was “inactive”; with `Cc1ccc(N=Nc2ccc(O)c(/C=N\NC(=O)c3ccc(N)cc3)c2)cc1C`, “inactive”; with `COc1cccc(NC(=O)NCCCN2CCN(c3ccc(F)cc3)CC2)c1`, “inactive”.

On to `COc1cc(C2C(C(=O)c3ccc(C)o3)=C(O)C(=O)N2CCc2ccccc2)ccc1O` (stereo not given), for which the outcome was inactive.
